MCF10A rereplic: DNA re-replication induction in MCF 10a cells | MCF 10A DNA re-replication, Hoechst nuclear intensity, 48 h | Potency, µM (doses to about 46.1 µM), for the others: at the top dose activity, positive = re-replication, most hits filed as activators | 350,000 tested, 2.9% active | AID 624296; further: % of control where 0% means no effect; nearly all actives have a fitted effect of over 50% in size
KB-3-1 tox: kills parental KB-3-1 adenocarcinoma cells. KB-3-1 viability, CellTiter-Glo ATP luminescence, 72 h. Potency, µM (titrated, usually from 46.1 µM), actives largely listed as cytotoxic. 400,000 tested, 1.4% active; further: on the % scale 0 is the no-effect control and ±100 the full control effect; nearly all actives have a fitted effect of over 60% in size
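Screening of KB-3-1 cells (DMEM, 10% FBS, phenol-red free) ran from lowest to highest compound concentration; after 72 h at 37 °C viability was read luminescently and curves fitted.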
PINK1 expr mod: changes PINK1 expression | PINK1 immunofluorescence, high-content cytometry, 24 h | Potency, µM (titrated, usually from 76.6 µM), for inactives: top-dose activation (PINK1 increase), hits mostly activators | 410,000 tested, 0.2% active | AID 624263; active means well fitted activation curve with a large enough effect; inconclusive means small, poorly fitted or top-dose-only effect; cell line not stated here; further: % of control where 0% means no effect; nearly all actives have a fitted effect of over 65% in size
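Stable cell line treated 24 h with compounds at 5 concentrations (CCCP controls), then fixed and immunostained for PINK1 plus nuclear and cell stains; PINK1 immunofluorescence quantified by laser-scanning microplate cytometry.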
KB-V1 MDR tox: KB-V1 MDR subline cytotoxicity; 400,000 tested, 3.4% active; KB-V1 MDR cells viability, CellTiter-Glo, 72 h; Potency, µM (titrated, usually from 46.1 µM), usual class: cytotoxic; further: on the % scale 0 is the no-effect control and ±100 the full control effect; nearly all actives have a fitted effect of over 60% in size
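In this primary screen, KB-V1 cells overexpressing P-gp are incubated with library compounds (lowest to highest concentration) for 72 h at 37 degrees C before a luminescent ATP viability read.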
TSG101-PTAP inh: blocks PTAP/TSG101 interaction to inhibit HIV-1 budding; Fluorescence polarization, FITC-PTAP peptide / Tsg101 binding; Potency, µM (series often up to 115 µM), without a hit: at the highest dose activity change, negative = inhibition, most hits filed as inhibitors; AID 493005; Q99816; 340,000 tested, under 10 active; active means well fitted inhibition curve with a large enough effect in the main read-out, with a control signal flat, not every such curve was filed as active; inconclusive means small, poorly fitted or top-dose-only effect, or effect the other way, or a change in a side signal; inactive means no such curve, though single readings can be large or run the other way; further: % of control where 0% means no effect
Target sequence (Q99816 whole entry, looked up): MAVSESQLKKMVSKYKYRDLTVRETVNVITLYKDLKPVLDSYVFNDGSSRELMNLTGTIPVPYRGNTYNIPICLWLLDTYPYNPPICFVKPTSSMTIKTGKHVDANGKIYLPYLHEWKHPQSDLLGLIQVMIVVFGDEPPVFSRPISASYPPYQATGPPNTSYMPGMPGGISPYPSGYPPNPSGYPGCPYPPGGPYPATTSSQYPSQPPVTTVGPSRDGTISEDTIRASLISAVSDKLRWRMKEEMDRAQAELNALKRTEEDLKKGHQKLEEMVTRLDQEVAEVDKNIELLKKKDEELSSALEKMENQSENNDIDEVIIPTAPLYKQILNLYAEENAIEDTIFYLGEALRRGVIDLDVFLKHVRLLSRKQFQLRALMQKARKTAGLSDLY
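Fluorescence polarization binding of Tsg101 binding domain (10 uM final) to FITC-labeled PTAP peptide (50 nM final) in HEPES pH 7.5 buffer with NaCl, Tween 20, EDTA, TCEP. Compounds added before peptide; binding 20 min at RT.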
SW480 rerep: inducers of DNA re-replication in SW480 colon cancer cells. SW480 DNA re-replication, Hoechst DNA content imaging, 48 h. Potency, µM (titrated, usually from 46.1 µM), for the others: at the highest dose re-replication activation, hits mostly activators. 340,000 tested, 1.8% active; further: % of control where 0% means no effect; nearly all actives have a fitted effect of over 55% in size
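Compounds, transferred as 23 nL by pin tool, were incubated with cells for 48 hr; DNA content per nucleus was then quantified by Hoechst staining and fluorescence plate imaging.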
Starred values were filed as active, the others as inactive; i = inactive; u = inconclusive; x = no result given; ! = not active in a repeat; [ ] = another dose, or the depositor's remark. Sampled rows, rich in hits. Any-hit rate of the full collection: about 6.8%. Unless noted, the call rests on the fitted dose curve; in most records, active means well fitted curve in the direction sought with a large enough effect; inconclusive means small, poorly fitted or top-dose-only effect, or another doubt; inactive means no such curve, though single readings can be large; an effect the other way counts as inactive or inconclusive. Potency means the concentration at half of the fitted maximal effect.

SMILES | MCF10A rereplic | KB-3-1 tox | PINK1 expr mod | KB-V1 MDR tox | TSG101-PTAP inh | SW480 rerep
CCN(c1cccc(C)c1)S(=O)(=O)c1cc(Br)cc2c1N(C(C)=O)C(C)C2 (stereo not drawn) | x | i | 4% | i | x | x
CCN(CC)CCC(=O)Nc1cccc2c1C(=O)c1ccccc1C2=O | -20% | u | -2% | 18µM* | -5% | u
COc1ccc(-c2nnc(SCCC(=O)O)n2-c2ccccc2)cc1 | 2% | 18µM* | 1%[38.3 µM] | i | -5% | -7%
CN1C(=O)CSc2ccc(NC(=O)N3CCc4ccccc43)cc21 | u | i | x | 16µM* | -11% | 1%
O=C(O)c1ccc(CNc2ncnc3nc[nH]c23)cc1 | x | x | 1% | x | x | x
O=C(/C=C/c1ccc([N+](=O)[O-])cc1)NCc1ccccn1 | u | i | -3% | i | 0% | 0%
N#CCC(=O)Nc1ccc(C(=O)OCc2ccccc2Oc2ccccc2)cc1 | 21µM* | i | 10% | u | -1% | u
Cc1ccc(N2C(=O)C3C4C=CC(CNC(=S)Nc5ccc(F)cc5)(O4)C3C2=O)cc1 (stereo not drawn) | u | i | 3% | i | -3% | u
CCOC(=O)c1ccc(NC(=O)C2(c3ccc(Cl)cc3)CCCC2)cc1 | -4% | u | 6% | u | 1% | -18%
COCc1c(C#N)c(NCc2cc(OC)c(OC)c(OC)c2)nc(C)c1[N+](=O)[O-] | u | u | 0% | 5.2µM* | -3% | 0%
NC(=O)NN=C1c2cc(S(=O)(=O)N3CCOCC3)ccc2-c2ccc(S(=O)(=O)N3CCOCC3)cc21 | x | i | 1% | i | x | x
CC(=O)Nc1ccccc1-c1nc(CNC(=O)c2cc(C)ccc2C)c(C)o1 | x | x | 1% | x | x | x
COC(=O)c1cccc(Nc2nc(-c3cccnc3)nc3ccccc23)c1 | u | i | -1% | u | -3% | 1%
COc1ccc(Cn2c(=O)c3cccnc3n(CC(=O)Nc3c(C)cc(C)cc3C)c2=O)cc1 | x | i | 6% | i | x | x
CCOc1ccccc1-c1noc(CSc2nnc(-c3ccncc3)n2-c2ccc(F)cc2)n1 | x | i | 0% | i | x | x
COc1ccc2[nH]c(=O)c(CN(C3CCCCC3)C(c3nnnn3Cc3ccco3)C(C)C)cc2c1 (stereo not drawn) | u | u | 4% | 12µM* | 4% | 13%
CC(C)CCC(CCN1CCOCC1)c1ccc2c(c1)OCO2 (stereo not drawn) | u | i | 20%[38.3 µM] | 21µM* | -2% | 1%
CCOC(=O)C1CCCN(C(=O)C2c3ccccc3Oc3ccccc32)C1 (stereo not drawn) | 11% | i | 0% | 12µM* | -19% | -4%
NS(=O)(=O)c1cccc(NC(=O)Cn2cnc3ccccc3c2=O)c1 | 0% | i | 11µM* | i | -3% | -4%
COC(=O)c1c(-c2ccc(C)cc2)csc1NC(=O)Cc1ccc(OC)c(OC)c1 | u | u | -1% | 2.6µM* | 2% | 6%
COc1cccc(-c2nnc3sc(-c4ccco4)nn23)c1 | 3% | i | 2% | i | -3% | -12%
O=C(Nc1cccc(-c2nnc(-c3ccccc3)o2)c1)c1ccc(Br)o1 | -2% | i | x | 21µM* | 1% | u
Cc1ccc(C)c(Cn2c(=O)n(CCCC(=O)NCc3ccc4c(c3)OCO4)c(=O)c3sccc32)c1 | x | x | 1% | x | x | x
Cc1ccc(S(=O)(=O)c2cc3c(=O)n4ccccc4nc3n(Cc3ccco3)c2=N)cc1 | 9% | i | u | 8.2µM* | -7% | -1%
O=C(OCc1ccccc1F)c1cc([N+](=O)[O-])ccc1N1CCOCC1 | 11% | i | 5% | 18µM* | 2% | 7%
SMILES | MCF10A rereplic | KB-3-1 tox | PINK1 expr mod | KB-V1 MDR tox | TSG101-PTAP inh | SW480 rerep
CCOc1ccc2nc(NCCCNS(=O)(=O)c3ccccc3)c(C#N)cc2c1 | 2.9µM* | u | 0% | u | -9% | 7.3µM*
Cc1nc2c(-c3ccc(F)cc3)c(C)nn2c(C)c1CCC(=O)NCc1cccc(Cl)c1 | x | u | 3% | i | x | x
CCNC(=O)CSc1nnc(-c2ccccc2)n1-c1ccc(OCC)cc1 | -1% | i | -2%[38.3 µM] | 18µM* | x | 1%
COc1ccc(C(=O)N2CCN(C(=O)COc3ccc(Br)cc3)CC2)cc1OC | x | x | 1% | x | x | x
CN1CCN(c2ccc([N+](=O)[O-])cc2C(=O)c2ccc(Br)cc2)CC1 | u | 2.9µM* | 3% | 4.1µM* | -6% | 3.7µM*
C=C(C)c1cccc(C(C)(C)NC(=O)Nc2cc(C)ccn2)c1 | 7% | u | 21% | 16µM* | -2% | 18%
Cc1ccc(CSc2ncn(-c3ccccc3)n2)cc1 | -3% | i | 2% | i | -6% | -3%
CC[N+](CC)(CC)c1ccc(/C=C/c2ccnc3ccccc23)cc1 | x | 0.58µM* | x | u | x | x
COc1ccc(O)c(CN2CCC3(CCC(CNC(=O)C4CCCO4)O3)CC2)c1 (stereo not drawn) | x | x | -1% | x | x | x
Cc1cccc(C)c1OC(=O)CSc1nnc(-c2cccs2)o1 | x | i | 1% | i | x | x
O=C(NCC(c1cccs1)N1CCOCC1)c1cn(-c2ccccc2)nc1-c1ccccc1 (stereo not drawn) | -1% | i | 0% | 23µM* | -1% | -8%
COCCn1ccc2c(OCC(=O)NCc3ccc(F)cc3)cccc2c1=O | x | i | -1% | i | x | x
CC(=O)n1cc(/C=N/NC(=O)c2ccccc2O)c2ccccc21 | 0% | i | 0% | i | -2% | 29%
Cc1noc(C)c1C(=O)N1CCN(c2ccccc2O)CC1 | -3% | i | 10% | i | 2% | -5%
COc1ccccc1CNC(=O)CSc1ccc(-c2sc(-c3ccccc3)nc2C)nn1 | x | i | 1% | i | x | x
O=S1(=O)CCOC[C@H](CC2CCCCC2)N1Cc1cccc(C(F)(F)F)c1 | -5% | u | 5% | 13µM*! | -4% | -8%

Screening data from PubChem.
